Inconclusive results are not listed. The source made the active and inactive calls. How the source made its calls: active means hit-call score of the fitted dose curve at least 0.9, where 1 is the maximum; inconclusive means response in the unintended direction; inactive means score below 0.9.
assay: Tanguay_ZF_120hpf_TR_legacy: (Legacy) Oregon State University Tanguay Lab 120 Hour Post-fertilization zebrafish Assay for Touch Response (AID 2283667)
Experimental: Tanguay_ZF_120hpf_legacy is a whole embryo, multiplexed endpoint assay using zebrafish larvae exposed for 120 hours post fertilization on a 96-well plate.Tanguay_ZF_120hpf_TR_legacy is one of one assay component(s) measured or calculated from the Tanguay_ZF_120hpf_legacy assay. It is designed to make measurements of zebrafish development as detected with brightfield microscopy of developing zebrafish embryos.Data from the assay component Tanguay_ZF_120hpf_TR_legacy was analyzed into 1 assay endpoints. This assay endpoint, Tanguay_ZF_120hpf_TR_legacy, was analyzed in the positive analysis fitting direction relative to DMSO as the negative control and baseline of activity. Using a type of morphology reporter, gain-of-signal activity can be used to understand changes in developmentals as they relate to the whole embryo. To generalize the intended target to other relatable targets, this assay endpoint is annotated to the zebrafish development intended target family, where the subfamily is embryonic functional response.
Zebrafish husbandry: Tropical 5D wild-type adult zebrafish were housed in at an approximate density of 1000 per 100 gallon tank at the Sinnhuber Aquatic Research Laboratory, Oregon State University, Corvallis, OR. Each tank was kept at standard laboratory conditions of 28C on a 14-h light/10-h dark photoperiod in fish water consisting of reverse osmosis water supplemented with a commercially available salt (Instant Ocean). Spawning funnels were placed into the tanks the night prior, and embryos were collected and staged. […] Ten microliters of each row of dilution plate 2 was added to 2 exposure plates. The final DMSO concentration used was 0.64% (vol/vol). Thirty-two embryos were also exposed to 5uM trimethyltin chloride (positive control). Plates were sealed to prevent evaporation and foil covered to reduce light exposure and kept in a 28C incubator. Embryos were statically exposed until 120 hpf. At 24 hpf, embryos were assessed for photomotor response using a custom photomotor response analysis tool (PRAT) and for developmental toxicity endpoints (MO24: mortality at 24 hpf, DP: developmental progression, SM: spontaneous movement, and NC: notochord distortion). At 120 hpf, locomotor activity was measured using Viewpoint Zebralab and assessed for 18 endpoints. Zebrafish acquisition and analysis program (ZAAP), a custom program designed to inventory, acquire, and manage zebrafish data, was used to collect developmental endpoints as either present or absent (i.e., binary responses were recorded). If mortality occurred for an embryo (at either 24 or 120 hpf), the non-mortality endpoints were not measured.

Question: Which outcome does the source give for CCOP(=O)(NC(C)C)Oc1ccc(SC)c(C)c1 (stereo not given) here?
Answer: Its outcome is “inactive”.

Question: With CNC(=O)Oc1cccc2c1OC(C)(C)O2 as the molecule, how does the outcome read?
Answer: Its outcome is “inactive”.

Question: For O=C(O)c1cc(Oc2ccc(C(F)(F)F)cc2Cl)ccc1[N+](=O)[O-], which outcome is on record?
Answer: The outcome was “inactive”.

Question: For CN(C)NC(=O)CCC(=O)O, which outcome is on record?
Answer: Its outcome is “inactive”.

Question: For CCCOc1nn(C(=O)NS(=O)(=O)c2ccccc2C(=O)OC)c(=O)n1C, which outcome is on record?
Answer: The outcome was “inactive”.

Question: Which outcome does the source give for CN(C)C(=O)Nc1cccc(C(F)(F)F)c1 here?
Answer: Its outcome is “inactive”.

Question: For CC1(C(=O)Nc2ccc(O)c(Cl)c2Cl)CCCCC1, which outcome is on record?
Answer: Its outcome is “inactive”.

Question: Which outcome does the source give for C[N+]1(C)CCCCC1 here?
Answer: The outcome was “inactive”.

Question: Which outcome does the source give for S=C1NCCN1 here?
Answer: Its outcome is “inactive”.

Question: With COP(=O)(OC)SCn1c(=O)oc2cc(Cl)cnc21 as the molecule, how does the outcome read?
Answer: The outcome was “inactive”.

Question: For CCOP(=O)(SC(C)CC)N1CCSC1=O (stereo not given), which outcome is on record?
Answer: The outcome was “inactive”.

Question: With CNc1cnn(-c2cccc(C(F)(F)F)c2)c(=O)c1Cl as the molecule, how does the outcome read?
Answer: The outcome was “inactive”.

Question: Which outcome does the source give for CON=C(C(=O)OC)c1ccccc1CON=C(C)c1cccc(C(F)(F)F)c1 here?
Answer: The outcome was “inactive”.

Question: For CCNc1nc(Cl)nc(NC(C)(C)C#N)n1, which outcome is on record?
Answer: Its outcome is “inactive”.

Question: Which outcome does the source give for C#CCC1=C(C)C(OC(=O)C2C(C=C(C)C)C2(C)C)CC1=O (stereo not given) here?
Answer: Its outcome is “inactive”.

Question: Which outcome does the source give for CCOP(=S)(OCC)Oc1ccc2c(C)c(Cl)c(=O)oc2c1 here?
Answer: Its outcome is “inactive”.

Question: For CCOP(=S)(Oc1cnc(C(C)(C)C)nc1)OC(C)C (stereo not given), which outcome is on record?
Answer: The outcome was “inactive”.

Question: Which outcome does the source give for Nc1nc(N)nc(NC2CC2)n1 here?
Answer: Its outcome is “inactive”.

Question: Which outcome does the source give for Cc1ccn2nc(S(=O)(=O)Nc3c(F)cccc3F)nc2n1 here?
Answer: Its outcome is “inactive”.

Question: Which outcome does the source give for CCOP(=S)(OCC)Oc1cc(C)nc(C(C)C)n1 here?
Answer: The outcome was “inactive”.

Question: For COc1cccc(C(=O)NN(C(=O)c2cc(C)cc(C)c2)C(C)(C)C)c1C, which outcome is on record?
Answer: The outcome was “inactive”.

Question: With FC(F)C(F)(F)OCC(Cn1cncn1)c1ccc(Cl)cc1Cl (stereo not given) as the molecule, how does the AC50 read?
Answer: Its AC50 is 34.8 µM (active).

Question: With CCCCSP(=O)(SCCCC)SCCCC as the molecule, how does the outcome read?
Answer: The outcome was “inactive”.

Question: With CCOP(=O)(OCC)Oc1cc(C)nc(C(C)C)n1 as the molecule, how does the outcome read?
Answer: The outcome was “inactive”.

Question: Which outcome does the source give for CCC(=O)Nc1ccc(Cl)c(Cl)c1 here?
Answer: The outcome was “inactive”.

Question: Which outcome does the source give for C=C(C)[C@H]1Cc2c(ccc3c2O[C@@H]2COc4cc(OC)c(OC)cc4[C@@H]2C3=O)O1 here?
Answer: The outcome was “inactive”.

Question: Which outcome does the source give for C#CC(C)(C)NC(=O)c1cc(Cl)cc(Cl)c1 here?
Answer: The outcome was “inactive”.

Question: For CCOP(=S)(OCC)SCCSCC, which outcome is on record?
Answer: Its outcome is “inactive”.

Question: For CC[C@H](C)[C@H]1O[C@]2(C=C[C@@H]1C)C[C@@H]1C[C@@H](C/C=C(\C)[C@@H](O[C@H]3C[C@H](OC)[C@@H](O[C@H]4C[C@H](OC)[C@@H](NC)[C@H](C)O4)[C@H](C)O3)[C@@H](C)/C=C/C=C3\CO[C@@H]4[C@H](O)C(C)=C[C@@H](C(=O)O1)[C@]34O)O2, which AC50 is on record?
Answer: The AC50 was 0.0479 µM (active).

Question: Which outcome does the source give for COP(=O)(NC(C)=O)SC (stereo not given) here?
Answer: The outcome was “inactive”.

Question: With COP(=O)(OC)OC(Br)C(Cl)(Cl)Br (stereo not given) as the molecule, how does the outcome read?
Answer: Its outcome is “inactive”.

Question: For CCCOCC(=Nc1ccc(Cl)cc1C(F)(F)F)n1ccnc1, which outcome is on record?
Answer: The outcome was “inactive”.

Question: With CCC(CC)Nc1c([N+](=O)[O-])cc(C)c(C)c1[N+](=O)[O-] as the molecule, how does the outcome read?
Answer: Its outcome is “inactive”.

Question: With CC(C)[C@H](C(=O)O[C@H](C#N)c1cccc(Oc2ccccc2)c1)c1ccc(Cl)cc1 as the molecule, how does the AC50 read?
Answer: The AC50 was 5.43 µM (active).

Question: Which AC50 does the source give for Nc1c(Cl)cc([N+](=O)[O-])cc1Cl here?
Answer: The AC50 was 38.8 µM (active).

Question: Which outcome does the source give for CCOC(=O)CC(SP(=O)(OC)OC)C(=O)OCC (stereo not given) here?
Answer: Its outcome is “inactive”.

Question: For CCOC(=O)COc1cc(-c2nn(C)c(OC(F)F)c2Cl)c(F)cc1Cl, which outcome is on record?
Answer: The outcome was “inactive”.

Question: For CC1=NNC(=O)N(/N=C/c2cccnc2)C1, which outcome is on record?
Answer: The outcome was “inactive”.

Question: For CC(C)N(C(=O)SCC(Cl)=C(Cl)Cl)C(C)C, which outcome is on record?
Answer: The outcome was “inactive”.

Question: With CSC1=N[C@@](C)(c2ccccc2)C(=O)N1Nc1ccccc1 as the molecule, how does the outcome read?
Answer: Its outcome is “inactive”.
